Among the data in the OligoGym collection are sensor-assay potency score (higher = more potent) values, retold here.
Also: reference of the scale not given here.

The first experiment deals with DEXI. As to the kind of experiment: pooled miR-30 sensor sort-seq; sequence = guide strand. To be noted: shRNA.
The sequence ATGTACTCCATGAGGAAGGCGT had a sensor-assay potency score (higher = more potent) of -1.19.
Same read-out and setting: with TAGTACAGGATCAGCACATTGA the figure was -0.394; with TCAAAGACGTCGAGCTCCGAGT, -0.796.
Same read-out and setting: the same measure for TACAGGATCAGCACATTGACGA: 0.243.

The target in another experiment is DGKE. The description is as above. To be noted: shRNA.
TTGCACTAAACAATCTTTGGTT had a sensor-assay potency score (higher = more potent) of 0.42.
As for TTTGTTACTTGAACTTTCCATC, the sensor-assay potency score (higher = more potent) is -0.49.
Still for that read-out and setting: with TTCTTGAGCATAATCTCCTTGC the figure was -0.369.
Same read-out and setting: the same measure for TTGACAGCCACACTGCTGCTTG: 0.0149; for TTTTGGATGAACATGTATCTAC: -0.088; for TTACTTGAACTTTCCATCGATC: -0.458.
Still for that read-out and setting: with TGAACATGTATCTACTTGCGTG the figure was -0.503; with TTGAACTTTCCATCGATCTAGT, 0.305.
TTTGACAGTAATCATTTCCTTT registered a sensor-assay potency score (higher = more potent) of -0.513.
As to TTTAATTCCATCTGCTTCCATT, the sensor-assay potency score (higher = more potent) was -0.836.
The same measure, in the same setting: the same measure for TTAATTTGATCTTTCCACCCAC: 0.385.

A further experiment concerns the target DGKH. The description is as above. To be noted: shRNA.
TTCATCTTCTATAATGTCCTTC registered a sensor-assay potency score (higher = more potent) of 0.785.
Still for that read-out and setting: with TTGTTGATAATCGAACTCCCAG the figure was -0.448; with TACAGTTTCACATAGCGTCTTG, -0.34; with TAGAGGACTAACACAGAACGAA, -0.365.
Turning to TTTCTTTAAACTATTTGCCCGC, the sensor-assay potency score (higher = more potent) was -0.524.
Same read-out and setting: with TAACATTTTGTTGATAATCGAA the figure was -0.475.
On to TTGAATTTACACACTTCGCAGG, for which the sensor-assay potency score (higher = more potent) was -0.529.
Sequence TTTACCAGAATCACACTTCTGC registered a sensor-assay potency score (higher = more potent) of 0.827.
Sequence TGAACTTGTCTTCTGCTTCTGA displayed a sensor-assay potency score (higher = more potent) of 0.759.
Still for that read-out and setting: with TTGCTCTACAGAAACCATCGGA the figure was 0.0953; with TAAATCAAACACCTGAGCCGGA, 0.112; with TATGTCATTATACTCCACCTGT, -0.182.

The target of another experiment is DHCR7. The description is as above. To be noted: shRNA.
TACAGAAGCACCTGGAAGGTGA: the sensor-assay potency score (higher = more potent) is 0.0614.
Same read-out and setting: with TTAAACTCGATGCCCATCATGT the figure was -0.575; with TAGGAAGATGACGCTCGCCAGT, -1.46; with TATAGGTGGAGTCTTGGCCCAG, -1.1.
On the same count and under the same terms, the same measure for TGAAGTCAAACCACTTCCCGAT: -0.223; for TTGAAGAACAGCTTGAAGTCAA: 0.748; for AACAGCTTGAAGTCAAACCACT: -1.51.
Consider TGATACTTGTTCACAACCCCTG, for which the sensor-assay potency score (higher = more potent) is -0.124.
As for ATGGTCTTCAGGTACCAGGTTT, the sensor-assay potency score (higher = more potent) was -0.879.
On the same count and under the same terms, with AAGTAGTAGACGATGAAGGGGG the figure was 0.135; with TCAATGGTCTTCAGGTACCAGG, -1.35.
The same measure, in the same setting: with TAGATGATGTAGAAGTAGGGCA the figure was 0.47.
Same read-out and setting: the same measure for TTGAAGTCAAACCACTTCCCGA: -0.639.
